From the OligoGym collection

Biological target: DPRX
Experiment: pooled miR-30 sensor sort-seq; sequence = guide strand
Settings: shRNA
Further: reference of the scale not given here.

Sequence | sensor-assay potency score (higher = more potent)
TGCTTCTTAGTGAACATGGTTC | -0.891
TAGTGTGTCTGCATTTCTCAGG | -0.247
TTTTGCTCTGTGATTCTTGAAC | -0.966
TTGGGGTACAGGATGAGCTGGA | 0.271
TCGATGACCCGTGTACACCAGG | -1.09
TTCTTAGTGAACATGGTTCGTT | 0.0305
TTTTGATGAATATGCTTGCATT | -1.14
TTGCTTCTTAGTGAACATGGTT | -0.403
TTTCCTGTGTGAATGCATCTGG | 0.364
TATATATTAGGATCTCGGCAGC | -0.886
TTTTTGATGAATATGCTTGCAT | 0.217

Biological target: DQX1
Experiment: as above
Settings: shRNA

Sequence | sensor-assay potency score (higher = more potent)
TTGAATCTCAGAAACAATGGAA | 0.304
TAGGATTGTAAACACTTCGGAG | -0.968
TTTTAGTAGTAACACCAGGGAG | -0.895
TAGTATGACACCCAGATCTGAC | -0.721
TATAAAGGCTTCATACACCTGG | 0.178
TTCTGATAGTATGACACCCAGA | -1.09
AACACTAGCACATCTCCTGGAA | 0.212
TTGCTCGCAATCGTCTTGCCTC | -0.154
TGAGTGACCACAACCTTTCGGG | 0.181
TTTAGTAGTAACACCAGGGAGC | -0.54
TTCAGCAGCTCATAGTAGCGGG | -0.681
TTCTGGAGCAGGCTGGTCCAGG | -1.18

Biological target: DSPP
Experiment: as above
Settings: shRNA

Sequence | sensor-assay potency score (higher = more potent)
TATGTAGAAAAACTCTTCCCTC | -0.0837
TGTACTGACACATTTGATCTTG | 0.307
TTGCTATCACTGCTGTTGCTGC | -0.741
TTTATCCTCTTTACCTTCGTTG | -0.331
TTGCTGCTGTCTGACTTGCTGT | -1.02
TTGCTGTCACTGCTGTCGCTGC | -0.804
TACTTGAGGTCCATCTTCTTGG | -0.264
TACTATCTGAATTTTGACCTAT | 0.43
TTATTAGTGTCTGATGTGCTAT | -0.602
TATCACTGTCATCATCTTCTGC | -0.312
TTGTGTCTTGACATTGCCTTTG | -0.762
TTACTGTCACTATCACTGCTGT | -0.164
TCTATCACCTTCATGCACCAGG | 0.183
TTTCTGAATTAGCATCATCATT | -1.5
TTTCTCTTGCTGTTGATCTGAG | -0.329
TTGGACAACAGCGACATCCTCA | 0.0891
TATGTTGACAACCTCTCCTTGT | 0.37
